Laboratory results taken from PubChem BioAssay.
Activity calls are given as the source filed them. Unless noted, how the calls were made is not given here.

What was measured:
[1] = compounds binding Alexa647 anti-His antibody – biochemical, small-molecule microarray, 635 nm fluorescence, artefact control for SMM control protein annotation, primary screen (AID 1128); details: higher = more signal;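 further: score merges feature fluorescence with signal-to-noise for each printed compound spot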
[2] = tested on: Human papillomavirus type 1a E7 protein (residues 1-88); assay: HPV1a E7 small-molecule binders, primary screen, biochemical, small-molecule microarray, residues 1-88, 635 nm (AID 1129); details: small-molecule microarray binding, fluorescence 635 nm; higher = more signal
[3] = biological target: Focal adhesion kinase 1 (Homo sapiens) (UniProt Q05397); assay: PTK2 protein binding on printed compound slides – biochemical, small-molecule microarray, 635/667 nm fluorescence, BSA, DTT, primary screen (AID 1130); details: 635 nm fluorescence, higher = more signal;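 further: composite of spot emission at 667 nm and signal to noise over triplicate slides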
[4] = tested on: Fibrinogen (Alexa647-labelled); assay: Alexa647-fibrinogen binding to printed small molecules – biochemical, small-molecule microarray, 635/667 nm fluorescence, artefact control for SMM control-protein annotation, profiling panel (AID 1131); details: fibrinogen-A647 binding fluorescence, higher = more signal;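 further: z-score merges 667 nm fluorescence with per-spot signal-to-noise over triplicate slides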
[5] = biological target: Follistatin (Homo sapiens) (UniProt P19883); assay: FST protein binding to printed compounds – biochemical, small-molecule microarray, 635/667 nm fluorescence, primary screen (AID 1132); details: 635 nm fluorescence, higher = more signal
[6] = biological target: Fibroblast growth factor 2 (Homo sapiens) (UniProt P09038); assay: basic fibroblast growth factor binding to printed compounds – biochemical, small-molecule microarray, 635/667 nm fluorescence, primary screen (AID 1133); details: FGF2, fluorescence 635/667, higher = more signal
[7] = JC-1 mitochondrial potential readout, lung cancer cells – cell-based, A549, JC-1 fluorescence, basal, 24 h, 100 nL, profiling panel (AID 1138); details: higher = more signal;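 further: A549 lung adenocarcinoma cells under basal conditions with no added stimulus; test concentration not given here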
Lefty1 = Lefty1 protein binding to printed compounds – biochemical, small-molecule microarray, 635/667 nm fluorescence, primary screen (AID 1139); details: fluorescence 635/667, higher = more signal
[8] = tested on: wheat germ agglutinin (Triticum aestivum), Alexa647-labelled; assay: Alexa647-WGA lectin binding to printed small molecules – biochemical, small-molecule microarray, 635/667 nm fluorescence, artefact control for SMM control-protein annotation, profiling panel (AID 1140); details: WGA-A647 binding, 635 nm fluorescence, higher = more signal;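 further: score merges 667 nm feature emission with signal to noise over triplicate slides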
[9] = biological target: Luciferin 4-monooxygenase (Photinus pyralis) (UniProt P08659); assay: inhibition of purified Photinus pyralis luciferase – biochemical, luminescence, purified enzyme, 2006 set, primary screen (AID 1141); details: purified firefly luciferase, SteadyGlo luminescence, 30 min; higher = more signal, called active from +8 up or from −8 down;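 further: cell-free assay with purified firefly luciferase at 100 ng per well in PBS; test concentration not given here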
[10] = tested on: Wnt5a (protein binding on small-molecule microarray); assay: small molecules binding Wnt5a protein – biophysical, small-molecule microarray, 635/667 nm fluorescence, primary screen (AID 1142); details: 635 nm fluorescence, higher = more signal;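 further: fluorescence read at 667 nm with signal to noise per printed feature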
[11] = ATP-based viability of Huh7 replicon cells – cell-based, CellTiter-Glo luminescence, basal, 48 h, cytotoxicity control for HCV replication inhibitor project, primary screen (AID 1143); details: higher = more signal, called active from +8 up or from −8 down;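 further: Huh7 hepatoma cells carrying a hepatitis C replication reporter with no stimulus; test concentration not given here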
[12] = Pseudomonas biofilm growth suppression – PAO1 strain, BacTiter-Glo luminescence, LB-PBS, primary screen (AID 1144); details: P. aeruginosa PAO1 biofilm, 12 h, higher = more signal
[13] = basal CRE-LacZ reporter activity in PC12 – cell-based, unstimulated, primary screen (AID 1145); details: no forskolin, luminescence, 4.5 h, higher = more signal, called active from +8 up or from −8 down
[14] = forskolin-driven CRE-LacZ activity in PC12 – cell-based, CRE-LacZ reporter, forskolin-stimulated, primary screen (AID 1146); details: luminescence, 4.5 h, higher = more signal, called active from +8 up or from −8 down;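 further: PC12 cells with 6xCRE LacZ reporter stimulated by forskolin 10 µM; beta-galactosidase reporter signal reflecting CREB driven transcription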
[15] = biological target: Streptavidin (Streptomyces avidinii) (UniProt P22629); assay: compounds binding control protein streptavidin – biophysical, small-molecule microarray, 635/667 nm fluorescence, artefact control for SMM compound annotation, primary screen (AID 1147); details: higher = more signal;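 further: signal reflects streptavidin binding to arrayed compounds as a control protein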
[16] = probe aInhba binding on compound microarray – biochemical, small-molecule microarray, 635/667 nm fluorescence, primary screen (AID 1148); details: higher = more signal;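 further: score merges 667nm spot fluorescence with signal-to-noise for antibody binding to printed compounds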
Torsin-1A (Homo sapiens) [17] = biological target: Torsin-1A (Homo sapiens) (UniProt O14656); assay: TOR1A wild-type binding on microarray – cell lysate, small-molecule microarray, lysate, 635/667 nm, primary screen (AID 1149); details: COS7 hTOR1A-WT lysate, 635 nm fluorescence, higher = more signal
Torsin-1A (Homo sapiens) [18] = biological target: Torsin-1A (Homo sapiens) (UniProt O14656); assay: torsin A mutant lysate binding on microarrays – cell lysate, small-molecule microarray, COS7 lysate, 635/667 nm fluorescence, primary screen (AID 1150); details: COS7 hTOR1A mutant lysate, 635 nm fluorescence, higher = more signal;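 further: score pools 667 nm emission and signal to noise measuring lysate protein binding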
[19] = tested on: Sonic hedgehog protein (Shh); assay: Sonic hedgehog microarray binding compounds – biochemical, small-molecule microarray, 635/667 nm fluorescence, primary screen (AID 1151); details: 635 nm fluorescence, higher = more signal;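 further: Shh protein binding to compounds spotted on small-molecule microarray slides; score combines spot fluorescence intensity with signal-to-noise across triplicate slides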

Chain of Focal adhesion kinase 1 (Homo sapiens) (Q05397 whole entry, looked up): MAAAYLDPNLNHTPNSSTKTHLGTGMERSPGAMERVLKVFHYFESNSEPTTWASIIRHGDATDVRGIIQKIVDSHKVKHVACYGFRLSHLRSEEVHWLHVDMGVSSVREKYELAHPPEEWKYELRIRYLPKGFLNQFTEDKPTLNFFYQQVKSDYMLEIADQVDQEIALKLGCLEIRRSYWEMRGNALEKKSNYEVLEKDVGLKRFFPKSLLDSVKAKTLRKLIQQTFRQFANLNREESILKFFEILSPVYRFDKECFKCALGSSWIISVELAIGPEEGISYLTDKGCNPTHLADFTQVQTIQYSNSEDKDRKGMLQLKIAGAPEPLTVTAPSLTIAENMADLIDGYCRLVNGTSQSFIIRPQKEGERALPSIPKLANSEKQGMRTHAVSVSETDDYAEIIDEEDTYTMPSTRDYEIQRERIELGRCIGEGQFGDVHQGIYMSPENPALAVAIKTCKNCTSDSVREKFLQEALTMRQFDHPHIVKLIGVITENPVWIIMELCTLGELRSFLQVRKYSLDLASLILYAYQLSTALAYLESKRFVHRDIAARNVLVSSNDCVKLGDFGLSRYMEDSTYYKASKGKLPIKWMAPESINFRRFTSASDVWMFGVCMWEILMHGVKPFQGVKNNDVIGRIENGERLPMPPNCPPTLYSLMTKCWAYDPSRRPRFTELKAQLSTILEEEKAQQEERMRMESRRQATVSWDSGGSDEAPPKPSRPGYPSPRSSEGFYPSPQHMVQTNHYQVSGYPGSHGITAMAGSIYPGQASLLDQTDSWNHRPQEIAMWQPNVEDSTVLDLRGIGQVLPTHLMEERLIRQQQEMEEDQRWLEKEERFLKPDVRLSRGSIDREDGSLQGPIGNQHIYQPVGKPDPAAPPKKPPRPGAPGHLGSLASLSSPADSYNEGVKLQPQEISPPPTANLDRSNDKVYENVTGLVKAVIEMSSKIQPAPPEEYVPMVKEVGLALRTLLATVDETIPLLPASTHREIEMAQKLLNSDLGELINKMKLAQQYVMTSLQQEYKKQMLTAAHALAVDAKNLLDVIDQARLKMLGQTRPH
Chain of Streptavidin (Streptomyces avidinii) (P22629 whole entry, looked up): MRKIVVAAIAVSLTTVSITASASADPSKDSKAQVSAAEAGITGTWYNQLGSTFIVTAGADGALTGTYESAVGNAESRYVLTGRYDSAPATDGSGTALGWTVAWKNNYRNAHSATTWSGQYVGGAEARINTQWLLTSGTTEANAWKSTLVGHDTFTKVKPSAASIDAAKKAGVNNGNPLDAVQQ
Chain of Luciferin 4-monooxygenase (Photinus pyralis) (P08659 whole entry, looked up): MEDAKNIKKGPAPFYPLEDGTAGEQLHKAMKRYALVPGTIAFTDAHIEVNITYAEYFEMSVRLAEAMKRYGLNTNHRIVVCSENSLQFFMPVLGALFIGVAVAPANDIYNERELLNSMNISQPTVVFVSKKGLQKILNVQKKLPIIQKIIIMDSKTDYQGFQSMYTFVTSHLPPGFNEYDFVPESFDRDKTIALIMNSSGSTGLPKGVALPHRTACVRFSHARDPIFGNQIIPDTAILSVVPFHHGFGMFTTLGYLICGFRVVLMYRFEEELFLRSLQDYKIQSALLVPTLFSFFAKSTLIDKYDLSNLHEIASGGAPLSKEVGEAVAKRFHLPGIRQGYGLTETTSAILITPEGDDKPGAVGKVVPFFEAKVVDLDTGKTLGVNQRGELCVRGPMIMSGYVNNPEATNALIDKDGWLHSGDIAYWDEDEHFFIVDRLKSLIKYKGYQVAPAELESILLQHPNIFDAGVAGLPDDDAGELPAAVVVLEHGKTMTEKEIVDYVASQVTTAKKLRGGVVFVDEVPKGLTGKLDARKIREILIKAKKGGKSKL
Chain of Torsin-1A (Homo sapiens) (O14656 whole entry, looked up): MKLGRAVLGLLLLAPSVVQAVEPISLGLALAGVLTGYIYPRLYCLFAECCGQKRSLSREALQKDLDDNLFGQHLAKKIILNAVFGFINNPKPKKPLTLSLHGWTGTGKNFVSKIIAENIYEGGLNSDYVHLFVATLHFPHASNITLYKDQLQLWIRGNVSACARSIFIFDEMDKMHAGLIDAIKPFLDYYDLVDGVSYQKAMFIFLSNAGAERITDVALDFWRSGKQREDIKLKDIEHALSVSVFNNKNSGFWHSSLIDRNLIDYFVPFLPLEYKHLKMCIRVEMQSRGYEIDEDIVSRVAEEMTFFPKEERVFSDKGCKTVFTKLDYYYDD
Chain of Follistatin (Homo sapiens) (P19883 whole entry, looked up): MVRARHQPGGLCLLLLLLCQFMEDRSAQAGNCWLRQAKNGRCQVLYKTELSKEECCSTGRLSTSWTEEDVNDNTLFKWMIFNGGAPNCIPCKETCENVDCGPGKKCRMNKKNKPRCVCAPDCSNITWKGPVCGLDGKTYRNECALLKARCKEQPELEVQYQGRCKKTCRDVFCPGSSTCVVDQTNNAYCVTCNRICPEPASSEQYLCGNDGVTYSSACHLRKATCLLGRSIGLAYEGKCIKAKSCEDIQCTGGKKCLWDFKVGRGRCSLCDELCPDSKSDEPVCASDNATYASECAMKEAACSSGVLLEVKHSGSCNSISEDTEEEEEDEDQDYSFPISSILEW
Chain of Fibroblast growth factor 2 (Homo sapiens) (P09038 whole entry, looked up): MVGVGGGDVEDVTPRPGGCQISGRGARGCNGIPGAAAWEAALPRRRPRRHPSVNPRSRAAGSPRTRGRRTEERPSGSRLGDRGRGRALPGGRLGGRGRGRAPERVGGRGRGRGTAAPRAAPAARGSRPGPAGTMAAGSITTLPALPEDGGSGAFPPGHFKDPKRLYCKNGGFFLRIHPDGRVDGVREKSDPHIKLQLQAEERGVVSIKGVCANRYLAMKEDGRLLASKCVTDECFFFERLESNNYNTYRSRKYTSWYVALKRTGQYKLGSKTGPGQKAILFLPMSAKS

Structure (SMILES) | composite z-score [1] | composite z-score [2] | composite z-score [3] | composite z-score [4] | composite z-score [5] | composite z-score [6] | z-score [7] | composite z-score (Lefty1) | composite z-score [8] | z-score [9] | composite z-score [10] | z-score [11] | z-score [12] | z-score [13] | z-score [14] | composite z-score [15] | composite z-score [16] | composite z-score (Torsin-1A (Homo sapiens) [17]) | composite z-score (Torsin-1A (Homo sapiens) [18]) | composite z-score [19]
CC(C)(C)OC(=O)CC[C@@]1(C(=O)NCCN2CCOCC2)N=C(c2ccc(OCCCO)cc2)O[C@@H]1c1ccccc1N=[N+]=[N-] | 0.22 | 1.2 | 1.21 | 0.554 | 1.18 | -0.156 | 1.26 | -0.0836 | 0.0832 | -9.63 (active) | 0.492 | -1.34 (inactive) | 1.45 (inactive) | 1.55 (inactive) | -0.564 (inactive) | 0.554 | 0.0614 | 1.67 | 1.43 | -0.431
O=C1O[C@H](c2ccccc2)[C@H](c2ccccc2)N2[C@H]1[C@@H](C(=O)O)[C@]1(C(=O)Nc3ccc(C#CC4=CCCCC4)cc31)[C@H]2c1ccccc1OCCO | 1.76 | 1.23 | 0.827 | 0.922 | 1.26 | 1.08 | -2.56 | 1.63 | 1.18 | -6.51 (inactive) | 1.02 | -4.67 (inactive) | -0.177 (inactive) | 17.1 (active) | 26.1 (active) | 1.97 | 0.17 | 0.849 | 0.516 | 0.892
CCOC(=O)C1=CCC(c2ccc(C)cc2)N(S(=O)(=O)c2ccc(C)cc2)C1 (stereo not given) | 0.403 | 0.939 | 0.335 | 0.258 | 0.523 | -0.279 | 2.06 | 0.288 | 0.396 | 1.47 (inactive) | -0.273 | -3.23 (inactive) | 0.271 (inactive) | -0.527 (inactive) | -0.34 (inactive) | 0.841 | -0.0645 | -0.0669 | 0.121 | -0.396
Cc1ccc(C(C)CC(O)C2C=CC3C(=O)N(c4ccccc4)C(=O)C3N2Nc2ccc([N+](=O)[O-])cc2)o1 (stereo not given) | 0.484 | 1.23 | 0.772 | 0.904 | 1.06 | 0.232 | -0.828 | -0.0023 | 0.646 | 1.45 (inactive) | 0.354 | -0.344 (inactive) | -0.99 (inactive) | 0.136 (inactive) | 0.812 (inactive) | 1.71 | -0.0131 | -0.344 | 0.222 | 0.442
O=C1C2C=CC(C(O)C3CCCCC3)N(Nc3ccc([N+](=O)[O-])cc3)C2C(=O)N1c1ccccc1 (stereo not given) | 3.32 | 1.21 | 0.539 | 0.959 | -0.647 | -1.58 | -1.72 | -0.153 | 0.823 | 0.618 (inactive) | -0.457 | -0.415 (inactive) | -0.998 (inactive) | 0.537 (inactive) | 1.13 (inactive) | 0.48 | -0.213 | -0.465 | -0.199 | -1.09
CC1(C)[C@@H]2CC(C(O)C3C=CC4C(=O)N(c5ccccc5)C(=O)C4N3Nc3ccccc3)=C[C@H]1C2 (stereo not given in full) | -0.21 | 0.598 | 1.13 | 0.153 | 0.955 | 0.329 | 1.01 | -0.409 | 0.241 | 0.486 (inactive) | 0.0836 | 0.355 (inactive) | -0.959 (inactive) | 1 (inactive) | 0.874 (inactive) | 0.595 | 0.571 | -0.37 | -0.233 | -0.385
N#Cc1ccc(NN2C(C(O)c3c(F)cccc3Cl)C=CC3C(=O)N(c4ccccc4)C(=O)C32)cc1 (stereo not given) | 2.29 | 1.21 | 0.377 | 0.973 | 1.23 | 0.407 | -0.36 | -0.0219 | 0.997 | -0.671 (inactive) | 0.607 | 0.17 (inactive) | -1.11 (inactive) | 0.622 (inactive) | 0.201 (inactive) | 1.35 | 0.419 | 0.513 | 1.35 | 0.585
COC(=O)[C@@]1(Cc2ccc(OC)cc2)[C@H]2c3cc(C(=O)N4CCCC4)n(Cc4ccc(OC)c(OC)c4)c3C[C@H]2CN1C(=O)c1ccccc1 | 2.04 | 1.22 | 0.343 | 0.607 | 1.37 | 0.515 | 1.58 | 0.724 | 0.742 | 2.16 (inactive) | 0.753 | -2.2 (inactive) | -0.139 (inactive) | 0.959 (inactive) | -0.265 (inactive) | 2.03 | 0.955 | 0.201 | 0.695 | 0.464
CC(C)C[C@@H]1NC(=O)[C@@H]2C[C@H](C(=O)NCCCCCN)[C@H](c3cccc(OCCO)c3)N2C1=O | 1.19 | 1.04 | 1.13 | 0.93 | 0.555 | 0.591 | 1.18 | 0.288 | 1.13 | -1.21 (inactive) | 0.794 | -0.542 (inactive) | -1.64 (inactive) | 0.0043 (inactive) | 0.442 (inactive) | 1.05 | -0.0736 | 0.941 | 0.919 | 1.05
[N-]=[N+]=NCc1ccccc1C[C@]1(C(=O)NCC(O)CO)N=C(c2ccc(OCCCO)cc2)O[C@H]1c1ccccc1 (stereo not given in full) | 0.375 | -0.116 | -0.294 | -0.231 | 0.263 | -0.476 | -0.077 | -1.5 | 0.228 | -0.263 (inactive) | 0.185 | -3.58 (inactive) | 0.55 (inactive) | 1.87 (inactive) | -0.621 (inactive) | 0.236 | 0.109 | 0.381 | 0.777 | -1.52
